Only some compounds are listed: those with a hit (about 3.5% of all), similar ones and a draw of the others.
TEAD-YAP block – TEAD-YAP interaction inhibition; HEK-TIYL cells, TEAD-Gal4/YAP UAS-luciferase luminescence; inhibition, % at 9.12 µM; 640,000 compounds, 1.4% hits; in the data active means inhibition above about 32%
MITF primary – human MITF inhibition, primary screen. O75030. AlphaScreen MITF homodimerization, bead proximity signal. inhibition, % at 2.6 µM. 650,000 compounds, 0.91% hits. AID 1259374; in the data active means inhibition above about 50%
GPR151 ag – activators of human GPR151. activation, % at 11.2 µM. Q8TDV0. PathHunter beta-arrestin GPR151 cells, luminescence. 650,000 compounds, 1% hits; in the data active means activation above about 4.9%
Target sequence (Q8TDV0 whole entry, looked up): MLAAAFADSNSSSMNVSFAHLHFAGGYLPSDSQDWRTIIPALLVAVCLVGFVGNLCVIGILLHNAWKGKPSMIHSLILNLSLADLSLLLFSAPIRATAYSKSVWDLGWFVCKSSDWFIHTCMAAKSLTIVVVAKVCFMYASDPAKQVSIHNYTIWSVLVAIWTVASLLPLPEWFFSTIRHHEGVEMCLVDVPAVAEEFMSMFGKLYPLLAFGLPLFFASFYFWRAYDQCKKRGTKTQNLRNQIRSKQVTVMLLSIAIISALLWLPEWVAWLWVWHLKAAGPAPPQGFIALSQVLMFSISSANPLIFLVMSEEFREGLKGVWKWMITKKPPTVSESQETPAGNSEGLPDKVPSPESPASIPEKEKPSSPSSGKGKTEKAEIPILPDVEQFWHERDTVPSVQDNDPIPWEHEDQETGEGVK
FBW7 act – activators of human E3 ligase FBW7; AlphaScreen FBW7–phospho-cyclin E peptide binding, activator screen; normalized activity (activation), % at 26.1 µM; 650,000 compounds, 0.13% hits; AID 1259310; in the data active means normalized activity above about 1.9%;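 further: purified mutant Fbw7 with reduced substrate affinity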
GPR151 confirm – human GPR151 activation, confirmation screen; shares compounds with GPR151 ag; GPR151 PathHunter beta-arrestin cells, luminescence, 90 min; % of EA-reagent control over plate median; activation, % at 11.2 µM; 6,700 tested, under 10 active;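 active means mean percent activation across replicates above the confirmation screen cutoff of 4.91%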
GPR119 counter – counter-screen for GPR151 activators: effect on human GPR119. activation, % at 11.2 µM. shares compounds with GPR151 ag. 6,700 compounds, 0.3% hits. GPR119 PathHunter beta-arrestin cells, luminescence, 90 min; 0 = compound-well median, 100 = enzyme-acceptor control;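 active means mean percent activation in the counterscreen above 29.09%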;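 further: counterscreen on off-target GPR119 to flag nonselective hits from the GPR151 activator screen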
Hits are given with their value; - = inactive; . = not tested or not shown.

SMILES | TEAD-YAP block | MITF primary | GPR151 ag | FBW7 act | GPR151 confirm | GPR119 counter
CSCCC(NC(=O)/C(=C/c1ccccc1)NC(=O)c1ccccc1)C(=O)O (stereo unspecified) | - | - | - | - | . | .
O=C1CC(c2ccc3c(c2)OCCO3)Oc2ccccc21 (stereo unspecified) | - | - | - | - | . | .
O=C(NC1CCN(C(=O)NCc2ccccc2)CC1)c1cccc(F)c1 | - | - | 5.6 | - | - | -
CC(C)c1nnc2n1CCN(C(=O)c1cc(=O)c3ccccc3o1)CC2 | - | - | 7.3 | - | - | -
CCOC(=O)C(=CNc1ccccc1[N+](=O)[O-])C(=O)OCC | - | - | - | - | . | .
COc1ccc(-n2ccnc2CN2CCN(C(C)C)C(CCO)C2)cc1 (stereo unspecified) | - | - | 5.0 | - | - | -
CC(C)=CCC/C(C)=C/CC/C(C)=C/CC[C@]1(C)CCc2cc(O)c(C)c(C)c2O1 | . | - | - | . | . | .
COc1ccc(-c2n[nH]c(=S)n2-c2cc(OC)ccc2OC)cc1 | - | - | - | - | . | .
Cc1oc(-c2ccc(Cl)cc2)nc1CS(=O)CC(=O)NC(C)C (stereo unspecified) | - | - | 9.4 | - | - | -
Cc1sc2ncnc(Nc3ccncc3)c2c1C | - | - | 5.3 | - | - | -
Cc1cc(C)n2ncc(C(=O)Nc3cccc(Cl)c3Cl)c2n1 | - | - | - | - | . | .
CCN1C(=O)C2C(c3ccc(O)cc3)NC(Cc3ccc(O)cc3)(C(=O)OC)C2C1=O (stereo unspecified) | - | - | - | - | . | .
CCOc1ccccc1NC(=O)CN1CCN(c2nccn2-c2ccc(C)cc2)CC1 | - | - | 8.0 | - | - | -
CNS(=O)(=O)c1ccccc1Nc1cc(NC(=O)Cc2ccc(OC)cc2)ncc1C(F)(F)F | 93.0 | - | 11.1 | - | - | -
N#C/C(=C\c1ccc(O)c(Br)c1)c1nc(-c2ccc3c(c2)OCO3)cs1 | - | - | - | - | . | .
COc1ccc(C(NC(=O)c2cnc3sccn3c2=O)C(F)(F)F)cc1 (stereo unspecified) | - | - | - | - | . | .
CC(=O)Nc1ccc(Nc2nc(-c3ccc(C(=O)NC4CC4)cc3)nc3nc[nH]c23)cc1 | - | - | 7.8 | - | - | -
O=C(CCc1ccccc1)Nc1ccccc1C(=O)NCc1ccccc1 | - | - | 8.0 | - | - | -
COc1cccc(CN2CCN(Cc3cn(C)nc3C)CC2CCO)c1 (stereo unspecified) | - | - | 5.8 | - | - | -
COc1ccc2c(c1)/C(=c1/sc3n(c1=O)CN(c1cccc(F)c1)CN=3)C(=O)N2 | - | - | - | - | . | .
O=C(c1ccccc1F)N1CCSC1=S | - | - | - | - | . | .
Nc1cccc(C(=O)N/N=C/c2ccc(Cl)cc2)c1 | - | - | - | - | . | .
O=C(CCCc1ccccc1)Nc1ccc(Br)cc1C(=O)O | - | - | 5.9 | - | - | -
COCCNC(=S)NCCNc1nc2cc(C)cc(C)c2cc1C#N | - | - | - | - | . | .
N=C1/C(=C\c2ccc(SCc3ccco3)o2)C(=O)N=C2SC(N3CCCC3)=NN12 | - | - | - | - | . | .
SMILES | TEAD-YAP block | MITF primary | GPR151 ag | FBW7 act | GPR151 confirm | GPR119 counter
Brc1cc2c(cc1Br)OCCOCCOCCOCCO2 | - | - | - | - | . | .
COc1ccc(S(=O)(=O)N(C)C)c(Cl)c1Cl | - | - | 16 | - | - | -
CCN(CC)c1ccc(NC(=O)/C=C\C(=O)O)cc1 | - | - | 16.0 | - | - | -
COC(=O)C(NC(=O)c1ccc(Br)cc1)c1ccccc1 (stereo unspecified) | - | - | 9.0 | - | - | -
Cc1cc(C)nc(NNS(=O)(=O)c2ccc(Cl)cc2)n1 | - | - | 5.9 | - | - | -
COc1ccccc1-n1c(-c2ccc(NS(C)(=O)=O)cc2)n[nH]c1=S | - | - | 6.5 | - | - | -
COc1ccc(-c2cc(=O)oc3c(O)c(O)ccc23)cc1 | - | - | 8.2 | - | - | -
CCOc1ccc(N2CCn3c2nnc(C(=O)NCc2ccc(Cl)cc2)c3=O)cc1 | - | - | 5.0 | - | - | -
CCOc1ccc2cc(S(=O)(=O)NCc3ccccc3)ccc2c1 | - | - | 5.2 | - | - | -
Cc1ccc(/C=C2\SC(=S)N(CCCC(=O)N3CCOCC3)C2=O)cc1 | - | - | - | - | . | .
CC(O)CNc1ccc([N+](=O)[O-])cc1[N+](=O)[O-] (stereo unspecified) | - | - | - | - | . | .
O=c1nc2s/c(=C\c3ccc(-c4ccccc4F)o3)c(=O)n2c2sc3c(c12)CCCC3 | - | - | - | - | . | .
COc1ccc(C2CC(c3cccs3)=NN2C(=O)CSc2nnc(CNC(=O)c3cccc(OC)c3)n2-c2ccccc2)cc1 (stereo unspecified) | - | - | 5.8 | - | - | -
Cc1cc(OCC(=O)NN2CCN(C)CC2)ccc1[N+](=O)[O-] | - | - | - | - | . | .
COC(=O)C1=C(C(=O)OC)[C@@H]2N(C)c3ccccc3[C@@]23CCC(=O)N(CCCOC(C)C)C3=N1 | . | - | 7.2 | - | - | -
CCCCN(CC)C(=O)c1c[nH]c2ccc(S(=O)(=O)N(C)c3ccc(Cl)cc3F)cc2c1=O | - | - | 8.3 | - | - | -
O=C(Nc1c2c(nn1-c1ccc(Cl)cc1)CSC2)c1ccc(Cl)cc1 | - | - | 7.7 | - | - | -
Cc1cc(C(=O)Nc2ccc(F)cc2F)no1 | - | - | 6.5 | - | - | -
CCOC(=O)c1sc(NC(=O)CSc2nnc(CNC(=O)c3ccco3)n2-c2ccccc2OC)c(C(=O)OCC)c1C | - | - | 8.7 | - | - | -
Cc1cc(Cl)ccc1OC(C)C(=O)NCc1ccco1 (stereo unspecified) | - | - | 6.9 | - | - | -
CC1CN(c2ncnc(N)c2[N+](=O)[O-])CC(C)O1 (stereo unspecified) | - | - | - | - | . | .
COc1ccc(CNc2c3c(nc4nncn24)CCC3)cc1 | - | - | 7.3 | - | - | -
Nc1cc(N2CCN(c3ccccn3)CC2)nc(N)n1 | - | - | - | - | . | .
Cc1c(N=Cc2ccccc2)cc([N+](=O)[O-])cc1[N+](=O)[O-] | - | - | 5.3 | - | - | -
CCCCCCCCCCCCCCCCOC[C@H](COP(=O)(O)OCC[N+](C)(C)C)OC(=O)CCCCCCCC(=O)O | . | - | - | . | . | .
Cc1cc(-n2c(SCC(=O)NCc3ccco3)nc3n[nH]c(C)c3c2=N)ccc1Cl | - | - | - | - | . | .
COc1cccc(NC(=O)N2CCCC2C(=O)Nc2cccc(F)c2)c1 (stereo unspecified) | - | - | - | - | . | .
Cc1c(NC(=O)Nc2cccc(Cl)c2)n(C)c(=O)n1-c1ccccc1 | - | - | - | - | . | .
COc1ccc(C2=N/C(=C\c3ccc([N+](=O)[O-])cc3)C(=O)O2)cc1[N+](=O)[O-] | - | - | - | - | . | .
